# Compound activity as filed in PubChem.
# Hits are enriched below; roughly 4% of the tested compounds scored in any of these assays.
# GDH-TPI inh = GDH-TPI coupled enzyme inhibition counter-screen; inhibition, % at 4.8 µM; GDH-TPI coupled enzyme counterscreen, NADH absorbance; 360,000 tested, 1.2% active; in the data active = inhibition above about 30%
# Mtb FBA inh = inhibits M. tuberculosis FBA enzyme. purified M. tuberculosis FBA, fluorescence read-out. 360,000 tested, 2.3% active. inhibition, % at 1 µM; in the data active = inhibition above about 27%
# RecA intein inh = Mtb RecA intein splicing inhibition; P9WHJ3; cell-free RecA intein splicing, fluorescence; inhibition, % (no concentration beside the values); 290,000 tested, 0.75% active; in the data active = inhibition above about 30%
# Mtb betalactam = beta-lactam sensitization of Mtb H37Rv; M. tuberculosis H37Rv growth with meropenem, percent inhibition; inhibition, % at 25 µM; 330,000 tested, 0.27% active; call rule not given here;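 also: growth measured after seven days incubation then overnight dye step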
# UGM FP inh = blocks M. tuberculosis UGM enzyme. P9WIQ1. purified UGM, fluorescence polarization probe displacement. inhibition, % at 10 µM. 320,000 tested, 0.06% active. AID 504406; in the data active = inhibition above about 10%, passing the limit was not always enough
# Target sequence (P9WIQ1 whole entry, looked up): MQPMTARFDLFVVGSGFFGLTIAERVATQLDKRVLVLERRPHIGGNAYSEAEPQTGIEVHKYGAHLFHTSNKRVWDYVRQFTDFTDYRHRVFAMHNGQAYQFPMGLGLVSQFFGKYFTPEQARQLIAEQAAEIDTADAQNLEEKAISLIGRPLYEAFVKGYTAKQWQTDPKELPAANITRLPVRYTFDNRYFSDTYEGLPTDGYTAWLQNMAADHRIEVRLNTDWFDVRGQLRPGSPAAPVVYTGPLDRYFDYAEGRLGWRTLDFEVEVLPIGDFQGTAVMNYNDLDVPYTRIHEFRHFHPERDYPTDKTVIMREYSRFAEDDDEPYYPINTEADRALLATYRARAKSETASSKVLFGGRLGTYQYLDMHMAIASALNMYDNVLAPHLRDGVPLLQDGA
# Rv3671c protease = inhibitors of M. tuberculosis serine protease Rv3671c. inhibition, % at 5.96 µM. 320,000 tested, 0.048% active. AID 2606. P9WHR9; in the data active = inhibition above about 38%;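 also: extracellular domain of Rv3671c used as enzyme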
# A number is an active result; 0 = inactive; - = no result shown; + = active, no number.
SMILES,GDH-TPI inh,Mtb FBA inh,RecA intein inh,Mtb betalactam,UGM FP inh,Rv3671c protease
CCc1ccc(C(=O)c2cc3ccc(O)cc3oc2=O)cc1,0,0,0,0,0,0
O=C(NCc1ccncc1)C1CCN(S(=O)(=O)c2ccccc2)CC1,0,0,0,0,-,0
CCN(CC)c1ccc(-c2nc3cnccc3n2C)cc1,31,0,0,0,-,0
Cc1ccc(C(=O)NC(=S)NNC(=O)c2ccccc2)cc1,0,0,0,0,0,0
OCCCN=c1cc(-c2ccccc2)oc2ccc(Cl)cc12,48.6,0,0,0,0,0
CCCCOc1ccccc1C(=O)NNC(=S)NC(=O)c1ccccc1[N+](=O)[O-],31,0,0,0,0,0
COc1cc(C)c(/C=C/C(C)=C/C=C/C(C)=C/C(=O)O)c(C)c1C,60.6,0,0,0,0,0
O=S(=O)(c1ccc(Cl)cc1)c1snnc1-c1ccccc1,0,0,81.5,0,0,0
Cc1ccccc1N(CC(=O)NC1CCCC1)C(=O)C1(C)CC(=O)N=C2C=CC(Cl)=CN21 (stereo not drawn),0,155.0,0,0,0,0
CCOc1ccccc1C1NC(=O)NC(C)=C1C(=O)OCc1ccccc1 (stereo not drawn),0,0,0,0,0,0
Cc1cc(N)ccc1N1CCCC1,0,0,0,0,0,0
COCCN1Cc2cc(=O)n3c([nH]c4ccccc43)c2C1=N,0,+,0,0,0,0
O=C(O)c1ccccc1Sc1ncnc2sccc12,0,0,0,0,0,0
COc1cccc(C(=O)Oc2ccccc2/C=C\C(=O)c2cc3ccccc3o2)c1,31,0,0,-,-,-
CN(C)S(=O)(=O)c1ccc(N2CCCC2)c(C(=O)NNC(=O)COc2ccccc2Cl)c1,0,0,0,0,0,0
COc1ccc(NC(=O)C2CCCN2S(=O)(=O)c2cccs2)c([N+](=O)[O-])c1 (stereo not drawn),0,0,0,0,0,0
CCN(CC)c1ccc(/C=N/NC(=O)OC)c(O)c1,43.4,0,0,0,0,0
CCOC(=O)C(=O)NN=C(c1ccccc1)c1ccccc1,0,0,0,0,0,0
CO/N=C1\CCn2c1c(C)c1ccccc12,31,0,0,0,0,0
N=c1c(C(=O)NCc2ccc(F)cc2)cc2c(=O)n3ccccc3nc2n1CCCN1CCOCC1,0,113,-,0,0,0
COc1cccc(/C=C/C(=O)OCC(=O)Nc2cc(C(F)(F)F)ccc2Cl)c1,0,0,0,0,0,0
Cc1nnc(SCC(=O)Nc2ccc(N3CCOCC3)cc2)n1Cc1ccccc1,0,0,-,0,0,0
Cc1c2n(c3ccccc13)CC/C2=N\O,0,0,0,0,0,0
CCc1cc(=O)oc2c3c(cc(OCC(=O)NCCCCCC(=O)O)c12)OC(C)(C)CC3,0,+,0,0,0,0
C1CCN(c2nc3nonc3nc2NCC2CCOCC2)CC1,52,0,0,0,0,0
SMILES,GDH-TPI inh,Mtb FBA inh,RecA intein inh,Mtb betalactam,UGM FP inh,Rv3671c protease
COc1ccc(/C=N/Nc2cn[nH]c(=O)c2Cl)cc1,36,0,0,0,0,0
Cc1cccc(-c2ccc(C=Nc3c(C)n(C)n(-c4ccccc4)c3=O)o2)c1,37,0,0,0,0,0
Nc1nc(NCCOCCO)nc(NCC2CCCO2)c1[N+](=O)[O-] (stereo not drawn),42.9,0,0,0,0,0
Cc1noc(C)c1S(=O)(=O)Nc1ccc2c(c1)C(=O)N([C@H](C)CO)C[C@H](C)[C@H](CN(C)S(=O)(=O)c1ccc(Cl)cc1)OCCCC[C@@H](C)O2,-,0,-,-,-,-
Cc1ccc(O)c(Cn2nnc3ccccc32)c1,0,0,0,0,0,0
CCOC(=O)c1cc2c(=O)n3ccccc3nc2n(Cc2ccco2)c1=NC(=O)c1ccc(OC)cc1,0,115.0,0,0,0,0
Cc1cc([N+](=O)[O-])c(C)cc1-c1ccc(/C=N/n2cnnc2)o1,0,0,0,0,0,-
Cn1cccc1/C=N/NC(=O)CNc1ccc2ccccc2c1,0,0,0,0,0,0
N#C/C(C(=O)NCc1ccccc1)=C1/N=C(NC(=O)c2cccs2)c2ccccc21,0,0,0,0,0,0
COC(=O)c1cc2c(C)nn(-c3ccccc3)c2s1,0,34.6,0,0,0,0
CC(/C=C/C=C/c1ccccc1)=N/NC(=O)C(O)c1ccccc1 (stereo not drawn),50,0,0,0,0,0
OC(CN1C2=NCCN2c2ccccc21)c1ccc(Br)cc1 (stereo not drawn),0,0,0,0,0,0
O=C(O)c1ccc(N/N=C/c2ccc(-c3cccc(Cl)c3)o2)cc1,46,0,0,0,0,0
COc1ccc2c(-c3cnc(N4CCOCC4)nc3)c(-c3ccc(S(C)(=O)=O)cc3)sc2c1,0,0,-,0,0,0
COc1ccc2nc(COC(=O)c3cccs3)c(C(C)=O)[n+]([O-])c2c1,0,0,0,0,0,0
COc1ccc(-n2ncc3c2CC(C)(C)CC3NC(=O)C2=CC(=O)CC(C)(C)O2)cc1 (stereo not drawn),0,153,0,0,0,0
CCOC(=O)C1=C(C)Nc2ccccc2N=C1NC(=O)C(c1ccccc1)c1ccccc1,0,0,-,0,0,0
CCCc1cc(=O)oc2cc(C)cc(OCC(=O)N[C@@H](CSCc3ccccc3)C(=O)O)c12,0,39,0,0,0,0
Cc1cccn2c(=O)c(/C=C(\C#N)C(=O)NC3CCS(=O)(=O)C3)c(N3CCC(C)CC3)nc12 (stereo not drawn),0,197,0,0,0,0
O=c1[nH]cnc2sc3c(c12)CN(Cc1ccccc1)CC3,0,52,0,0,0,0
Cc1ccc(S(=O)(=O)/N=C2/NC(=O)/C(=C/c3ccccc3)S2)cc1,33.8,0,-,0,0,0
O=C(N/N=C1\CCCc2c1[nH]c1ccc(Cl)cc21)c1ccncc1,40.7,0,0,0,0,0
CCOC(=O)C1=C(C)N(CC)C(=S)NC1c1ccccc1OC(F)F (stereo not drawn),0,0,-,0,0,0
COC(CN(C(=O)CCl)C(C(=O)NC1CCCC(C)C1C)c1ccc(C)cc1)OC (stereo not drawn),+,0,45,0,0,0
COc1cccc(-c2cc3nc(-c4ccccc4)cc(=O)n3[nH]2)c1,0,84,0,0,0,0
SMILES,GDH-TPI inh,Mtb FBA inh,RecA intein inh,Mtb betalactam,UGM FP inh,Rv3671c protease
CCOc1ccc(C(NC(C)=O)c2ccc(OC)c(OC)c2)cc1 (stereo not drawn),0,0,0,0,0,0
COc1ccc(-c2cc(C(=O)Nc3ccc(S(=O)(=O)Nc4onc(C)c4C)cc3)c3ccccc3n2)cc1OC,41.8,0,0,0,0,0
CCC(C)(C)NC(=O)C(c1ccc(OC)cc1)N(C(=O)CCC(=O)Nc1cc(C)on1)c1cccc(F)c1 (stereo not drawn),0,117,0,0,0,0
Cc1cc(C)c2c3c(sc2n1)C(c1cccc(F)c1)C(C#N)=C(N)O3 (stereo not drawn),0,64,-,0,0,0
CC(C)CNC(=O)/C(C#N)=C1\N=C(NC(=O)c2ccco2)c2ccccc21,0,0,0,0,0,0
CCN(CC)c1ncnc2sc(C(=O)N3CCN(c4ccccc4)CC3)c(C)c12,0,0,0,0,0,0
O=C(Nc1nc(-c2ccc(S(=O)(=O)N3CCOCC3)cc2)cs1)c1ccccc1,0,0,0,0,0,0
O=C(c1cc2c(s1)-c1ccccc1OC2)N1CCc2ccccc2C1,0,0,0,0,0,0
COc1ccccc1NS(=O)(=O)c1cc(NC(=O)c2cccc(S(=O)(=O)N(C)C)c2)ccc1N1CCOCC1,0,0,-,-,-,-
CCC(C)c1ccc2oc(-c3ccc(NC(=O)c4ncn[nH]4)cc3)nc2c1 (stereo not drawn),31,0,0,0,0,0
Clc1ccccc1/C=C/C=N/Nc1nc(N2CCOCC2)nc(N2CCOCC2)n1,40.2,0,0,0,0,0
